Only some compounds are listed: those with a hit (about 0.51% of all), similar ones and a draw of the others.
E coli growth-1 – bacterial growth inhibition, counter-screen for AddAB inhibitors. E. coli V3065 growth, OD600 absorbance, 18 h. inhibition, % at 11.9 µM. 0.27% of 330,000 active;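 active = inhibition above the campaign's mean inhibition across all tested compounds plus 3 SD, cut at about 9.9% in these data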;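 note: uninfected addAB+ strain grown without phage in ampicillin broth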
AddAB inh – less growth of phage-infected E. coli with AddAB. E. coli expressing H. pylori AddAB, absorbance growth. inhibition, % at 11.9 µM. 0.29% of 330,000 active; in the data active = inhibition above about 12%
phage Ecoli inh – E. coli growth loss with phage present. AID 651602. growth absorbance. 0.26% of 360,000 active. inhibition, % at 11.9 µM; in the data active = inhibition above about 11%
Tat transport – inhibitors of E. coli Tat protein transport. AID 488895. E. coli MC4100 TorA-mCherry Tat export, fluorescence. inhibition, % at 10 µM. 0.036% of 340,000 active;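 active = mean replicate inhibition at least 50% and at least half of replicates individually reaching 50%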;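 note: exported cargo escapes ClpAP degradation while cytoplasmic cargo is degraded and loses fluorescence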
E coli growth-2 – E. coli growth inhibition; Escherichia coli growth, OD600, 23 h; stronger effect = lower value; OD600 absorbance (no concentration beside the values); 0.21% of 330,000 active;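 active = OD600 absorbance below the run mean of sample wells minus 3.6 SD, in any replicate, cut at about 0.56 in these data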
AddAB conf – confirmation screen: growth loss of phage-infected E. coli expressing H. pylori AddAB | inhibition, % at 11.9 µM | AID 488942 | E. coli V3065 expressing H. pylori AddAB, T4 phage, OD; T4 phage with gene 2 nonsense mutations | shares compounds with AddAB inh | 64% of 880 active;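 active = mean inhibition above a set limit taken from the earlier primary screen, cut at about 13% in these data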;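 note: higher means less bacterial growth since AddAB block lets phage replicate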
RecBCD counter – counter-screen: growth loss of RecBCD+ E. coli with mutant T4 phage | shares compounds with AddAB inh | E. coli V66 + mutant T4 phage, OD growth | inhibition, % at 11.9 µM | 73% of 880 active | AID 488955;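 active = mean inhibition above the mean of solvent-only control wells plus 3 SD, cut at about 4% in these data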;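 note: optical density read after an 18 h incubation at 37 °C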
bact viab count – counter-screen: bacterial growth inhibition; shares compounds with AddAB inh; bacterial viability, absorbance (AddAB counterscreen); inhibition, % at 11.9 µM; 35% of 880 active; AID 488956; in the data active = inhibition above about 25%
Of the large screens only hits and unclear results are named; the others gave an inactive call (follow-up assays come after a bar, where shown).

COc1ccc2c(c1OC)C(=O)OC2C1c2c(cc3c(c2OC)OCO3)CCN1C (centres undefined)	none
O=C1c2cccc3c([N+](=O)[O-])ccc(c23)C(=O)N1c1ccccn1	none
CN1CCc2cc3c(c4c2[C@H]1[C@H](O)c1ccccc1-4)OCO3	AddAB inh 13 (no result: E coli growth-2) | AddAB conf 27 | RecBCD counter inactive | bact viab count inactive
O=C(Nc1nnc(C(F)(F)F)s1)c1ccc(Br)s1	AddAB inh 13.5 | AddAB conf inactive | RecBCD counter 6.7 | bact viab count inactive
CC(=NN1CCN(c2ccccc2)CC1)c1ccccc1O	none (no result: E coli growth-1, AddAB inh, phage Ecoli inh, Tat transport)
Cc1ccc(C(c2cc(Cl)c3cccnc3c2O)N2CCN(C)CC2)cc1 (centres undefined)	E coli growth-1 20, AddAB inh 19 (no result: phage Ecoli inh, E coli growth-2) | AddAB conf inactive | RecBCD counter 9.4 | bact viab count inactive
O=C1c2ccccc2C(=CC#Cc2ccccn2)N1c1ccccc1	none (no result: E coli growth-1, AddAB inh, phage Ecoli inh, Tat transport)
Cc1cc(C(C)(C)C)cc(C)c1CC1=NCCN1	E coli growth-1 10.0, AddAB inh 14 | AddAB conf 53 | RecBCD counter inactive | bact viab count inactive
Cn1ccnc1SCC(=O)c1ccc(Cl)cc1	E coli growth-1 35, AddAB inh 82 | AddAB conf inactive | RecBCD counter inactive | bact viab count inactive
O=c1[nH]c2ccccc2n1CCCOc1ccccc1	none
O=c1[nH]c(/C(=N\O)c2ccccc2)no1	E coli growth-1 18, AddAB inh 16 (no result: E coli growth-2) | AddAB conf 25 | RecBCD counter 4.3 | bact viab count inactive
Cc1ccc(/C=C/C(=O)c2ccccc(=O)c2O)cc1C	AddAB inh 13 | AddAB conf inactive | RecBCD counter 6.1 | bact viab count inactive
COc1ccc(NC(=O)CC2C(=O)N(c3cccc(C)c3)C(=O)N2C2CCCCC2)cc1 (centres undefined)	none
O=C1c2c(O)ccc(O)c2C(=O)c2c(NCCNCCO)ccc(NCCNCCO)c21	E coli growth-1 32, AddAB inh 31 | AddAB conf 52 | RecBCD counter inactive | bact viab count 51
O=C(Nc1ccccc1F)c1ccc([N+](=O)[O-])s1	Tat transport inconclusive
CCCCC(CC)CN=C(N)NC(N)=NCCCCCCN=C(N)NC(N)=NCC(CC)CCCC (centres undefined)	E coli growth-1 101.4, AddAB inh 98.0, Tat transport 75.9 (no result: phage Ecoli inh, E coli growth-2) | AddAB conf 104.3 | RecBCD counter 72.6 | bact viab count 97.8
CCn1cc(C(=O)NCCC(=O)OC)c(=O)c2cc3c(cc21)OCO3	none
CCCNC(=O)c1cn(CC)c2cc(N3CCN(C(=O)c4ccco4)CC3)c(F)cc2c1=O	E coli growth-1 58, AddAB inh 94, E coli growth-2 0.089 | AddAB conf 99 | RecBCD counter inactive | bact viab count 58
COc1c(O)c(O)c2oc(-c3ccccc3)cc(=O)c2c1OC	AddAB inh 16 | AddAB conf 14 | RecBCD counter 9.2 | bact viab count inactive
COc1cc(C=NNC(=O)CN(Cc2ccco2)S(=O)(=O)c2ccccc2)ccc1O	none (no result: E coli growth-1, AddAB inh, phage Ecoli inh, Tat transport)
CC(CC(=O)Nc1ccccc1)=NNC(=O)COc1ccc(C)cc1Br	none (no result: E coli growth-1, AddAB inh, phage Ecoli inh, Tat transport)
O=C(COc1ccc([N+](=O)[O-])cc1)NNC(=S)NC(=O)c1ccc(Br)cc1	E coli growth-1 96, AddAB inh 98 | AddAB conf inactive | RecBCD counter inactive | bact viab count inactive
Cc1ccc(S(=O)(=O)CCC(=O)NNC(=O)CN(C)S(=O)(=O)c2ccc(C)cc2)cc1	none
O=C(C=Cc1cccc([N+](=O)[O-])c1)N1CCN(C(=O)c2ccco2)CC1	none (no result: E coli growth-1, AddAB inh, phage Ecoli inh, Tat transport)
Cc1ccc(NC(=O)c2ccc(-n3cccn3)c([N+](=O)[O-])c2)cc1	none
CC(O)COc1ccc(C(=NO)c2ccccc2)cc1 (centres undefined)	none (no result: E coli growth-1, AddAB inh, phage Ecoli inh, Tat transport)
Cc1noc(NS(=O)(=O)c2ccc(N/C=C/C(=O)c3cccnc3)cc2)c1C	AddAB inh 13 | AddAB conf inactive | RecBCD counter inactive | bact viab count inactive
CCCC(=O)NC(Nc1ccc(S(=O)(=O)Nc2cc(C)on2)cc1)(C(=O)OCC)C(F)(F)F (centres undefined)	none
CC1CCCCN1Cc1nc2c(c(=O)n(C)c(=O)n2C)n1Cc1c(F)cccc1Cl (centres undefined)	E coli growth-1 25, AddAB inh 35 (no result: phage Ecoli inh) | AddAB conf inactive | RecBCD counter inactive | bact viab count inactive
O=C(CNc1cccc2ccccc12)N/N=C/c1ccc([N+](=O)[O-])o1	AddAB inh 13.7 (no result: E coli growth-2) | AddAB conf 35.5 | RecBCD counter inactive | bact viab count inactive
CCn1cc(C(=O)NCc2cccc(F)c2)c(=O)c2cc(F)c(N3CCN(C(=O)c4ccco4)CC3)cc21	E coli growth-1 70, AddAB inh 95, E coli growth-2 0.41 | AddAB conf 98 | RecBCD counter inactive | bact viab count 62
COc1cc(C(=O)NCC(=O)NN=Cc2ccc(-c3ccc([N+](=O)[O-])cc3)o2)cc(OC)c1OC	none (no result: E coli growth-1, AddAB inh, phage Ecoli inh, Tat transport)
O=C(O)c1ccc(N/N=C/C=C/c2ccc([N+](=O)[O-])o2)cc1	AddAB inh 14 (no result: E coli growth-2) | AddAB conf 31 | RecBCD counter inactive | bact viab count inactive
O=c1c(O)c(-c2ccc(O)c(O)c2)oc2cc(O)cc(O)c12	AddAB inh 13 | AddAB conf inactive | RecBCD counter inactive | bact viab count inactive
Cc1ccc(C(=O)NC(=S)NNC(=O)COc2ccc([N+](=O)[O-])cc2)cc1	none
O=C(Oc1c(Cl)cc(Cl)c2cccnc12)c1cccc([N+](=O)[O-])c1	E coli growth-1 28, AddAB inh 30, E coli growth-2 0.071 (no result: phage Ecoli inh) | AddAB conf 62 | RecBCD counter 59 | bact viab count 58
CCCn1c(NC(=O)c2ccc([N+](=O)[O-])o2)nc2ccccc21	AddAB inh 15.0 | AddAB conf 58.5 | RecBCD counter 4.7 | bact viab count inactive
COc1cccc(C(NC(C)=O)c2ccc3cccnc3c2O)c1 (centres undefined)	none (no result: E coli growth-2)
COc1ccc(C(NC(C)=O)c2ccc3cccnc3c2O)c(OC)c1 (centres undefined)	AddAB inh 12 (no result: phage Ecoli inh) | AddAB conf inactive | RecBCD counter 6.8 | bact viab count inactive
CCCCC(=O)N1CC=CC(c2ccc(OC)cc2)N(Cc2ccc(F)cc2)C(=O)C1Cc1ccccc1 (centres undefined)	none (no result: E coli growth-1, AddAB inh, phage Ecoli inh, Tat transport)
CC(C)(O)C1CC[C@@](C)(C2CC[C@]3(C)C2C(O)CC2[C@@]4(C)CCC(O)C(C)(C)C4C(OC4OC(CO)C(O)C(O)C4OC4OC(CO)C(O)C(O)C4O)C[C@]23C)O1 (some centres undefined)	none (no result: E coli growth-1, AddAB inh, phage Ecoli inh, Tat transport)
Oc1ccc(/C=N/NC(=S)Nc2cccnc2)c(O)c1	E coli growth-1 11, AddAB inh 16 (no result: E coli growth-2) | AddAB conf inactive | RecBCD counter 11 | bact viab count inactive
O=C(NN=Cc1ccccc1F)NC1CCCCC1	none (no result: E coli growth-1, AddAB inh, phage Ecoli inh, Tat transport)
